A selection: hits, their analogues and other compounds. The true share with any hit is near 4.7%.
tim23-1 inh: inhibits growth of tim23-1 mutant yeast; S. cerevisiae tim23-1 growth, BacTiter-Glo luminescence, 24 h; inhibition, % at 20 µM; hit rate 1.3% among 330,000; AID 463212;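 active = growth inhibition of the mutant yeast at or above 50%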;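 note: temperature-sensitive mutant grown at 25 °C; plate controls were DMSO-treated mutant yeast for no effect and medium wells lacking yeast for full effect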
tim10-1 inh: growth inhibitors of tim10-1 mutant yeast; AID 463190; hit rate 2.2% among 330,000; S. cerevisiae tim10-1 ts strain growth, BacTiter-Glo, 24 h; inhibition, % at 20 µM;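 active = inhibition of at least 40%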;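 note: mutant grown at 25 °C; 0% = DMSO wells with yeast and 100% = wells holding no yeast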
PfHsp90 yeast 2: growth inhibition of yeast expressing Plasmodium Hsp90; AID 504621; inhibition, % at 9.4 µM; hit rate 0.32% among 310,000; S. cerevisiae expressing PfHsp90, BacTiter-Glo ATP, 48 h; yeast lacking PDR1 and PDR3 efflux regulators;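 active = every replicate shows inhibition above about 80%, whatever the replicate mean, limit read from the data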;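 note: 0% = DMSO neutral controls and 100% = 20 µM radicicol positive controls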
SKKanGAS inh: inhibitors of SKKanGAS S. pyogenes growth in kanamycin (SK-promoter or general growth effect) | BacTiter-Glo, 6 h | inhibition, % at 7.5 µM | hit rate 1.3% among 300,000;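 active = mean replicate score, as percent of positive control median, at least 50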;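 note: strain carries kanamycin resistance gene driven by streptokinase promoter and grows in 40 µg/ml kanamycin; loss of luminescence reflects streptokinase promoter inhibition or plain growth inhibition; 0% = median of DMSO wells and 100% = positive control at its reference dose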
TIM10 inh: growth inhibitors of TIM10 yeast strain; S. cerevisiae TIM10 strain growth, BacTiter-Glo luminescence, 24 h; inhibition, % at 10 µM; hit rate 1.4% among 330,000; AID 463195;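 active = inhibition of 40% or more at the single tested concentration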;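 note: wild-type TIM10 isogenic control strain grown at permissive 25 °C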
EBI2 antag: antagonists of human EBI2 receptor | P32249 | EBI2 beta-arrestin recruitment, luminescence, 7a,25-OHC stimulated | inhibition, % at 5 µM | hit rate 0.81% among 360,000 | AID 651636; in the data active = inhibition above about 38%;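 note: enzyme fragment complementation signal reports receptor beta-arrestin coupling in cells; 0% = agonist plus DMSO wells and 100% = wells without agonist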
Target sequence (P32249 whole entry, looked up, the tested form may be a part): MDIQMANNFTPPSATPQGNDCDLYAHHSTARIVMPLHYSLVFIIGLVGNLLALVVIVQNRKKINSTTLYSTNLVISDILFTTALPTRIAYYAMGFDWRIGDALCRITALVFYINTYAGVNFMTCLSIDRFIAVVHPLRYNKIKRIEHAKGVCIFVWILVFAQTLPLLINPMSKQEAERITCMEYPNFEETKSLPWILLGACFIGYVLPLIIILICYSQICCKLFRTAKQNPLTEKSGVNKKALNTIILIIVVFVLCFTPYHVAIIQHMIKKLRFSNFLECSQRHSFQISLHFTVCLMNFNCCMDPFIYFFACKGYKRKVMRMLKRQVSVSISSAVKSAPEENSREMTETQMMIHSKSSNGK
tim10-1 confirm: confirmation of tim10-1 mutant yeast growth inhibitors; shares compounds with tim10-1 inh; S. cerevisiae tim10-1 ts strain growth, BacTiter-Glo, 24 h; inhibition, % at 20 µM; hit rate 56% among 7,400;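 active = inhibition of yeast growth at or above a set limit in either of two repeat tests at 20 µM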;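 note: tim10-1 mutant grown at permissive 25 °C to find synthetic lethal compounds; 0% = DMSO yeast wells and 100% = medium wells without yeast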
The depositor's hits bear a star; · = no result shown.

SMILES	tim23-1 inh	tim10-1 inh	PfHsp90 yeast 2	SKKanGAS inh	TIM10 inh	EBI2 antag	tim10-1 confirm
CCCCC1C2C(=O)N(c3ccc(C)cc3)C(=O)C2ON1c1ccccc1 (centres undefined)	33	16	·	-6	7	10	·
NNc1nc(Nc2ccccc2)nc(Nc2ccccc2)n1	43	51*	14	52*	25	-2	42*
Cc1c([C@H]2[C@@H](CC#N)C2(C)C)c2ccccc2n1C	5	22	0	-5	21	14	·
CCc1nc2ccc(C(=O)N(C)CC(=O)Nc3ccc(F)c(F)c3F)cc2nc1CC	10	5	16	·	2	1	·
Cn1cc(Cl)c(C(=O)Nc2nc3ccccc3s2)n1	40	44*	-11	5	31	6	21
COc1cc(/C=C2\CC/C(=C\c3ccc(OCCO)c(OC)c3)C2=O)ccc1OCCO	32	49*	-17	38	10	8	40*
Nc1nc(N)c(C=Nc2ccc(Br)cc2)c(Nc2ccc(Br)cc2)n1	-2	57*	-15	100*	35	-1	32*
Cc1ccc(S(=O)(=O)N2CCN(C(=O)CC(C)n3cncn3)CC2)cc1C (centres undefined)	8	12	-20	-2	-4	5	·
CCOC(=O)N1CCN(C(=O)c2ccc3[nH]c(C)c(C)c3c2)CC1	11	19	-26	·	7	35	·
Cc1cc(=O)oc2cc(OCc3nnc(-c4ccccc4Br)o3)ccc12	18	44*	-31	·	25	5	21
Cc1cccc2c1N(CCCOc1ccc(C(C)(C)C)cc1)C(=O)C2=O	47	40*	-18	22	27	4	19
COc1ccccc1OC(=O)CCN1c2ccccc2Sc2ccccc21	25	17	-4	3	10	9	·
COc1ccc(-c2csc(NC(=O)c3c(C)noc3C)n2)cc1OC	·	·	·	·	·	-1	·
CCC(C)Sc1ccc(-c2nc3ccc(C)cn3c2NC2CCCCC2)cc1 (centres undefined)	6	19	·	5	1	·	·
CCCCC(CCC(=O)O)(C(=O)OCC)c1csc(Nc2ccccc2)n1 (centres undefined)	24	42*	-19	2	16	-2	11
CCc1nn(C(C)C(=O)NCc2ccc(Cl)cc2)c(=O)c2cc3occc3n12 (centres undefined)	10	32	-9	0	-29	-8	·
Cc1c(C(=O)NNC(=O)c2ccccc2O)oc2ccccc12	·	·	·	·	·	-2	·
COc1ccccc1NC(=O)Cn1c2ccccc2c2nc3n(c(=O)c21)CCS3	-2	42*	·	1	7	7	20
COc1ccc(NC(=O)c2cc(S(=O)(=O)N3CCS(=O)(=O)CC3)ccc2Cl)cc1	-12	-6	-35	-4	-5	-12	·
O=[N+]([O-])c1ccccc1Nc1ccccc1	-19	0	-1	1	-3	5	·
O=C(Nc1ccc(S(=O)(=O)N2CCCCC2)cc1)c1cccnc1Cl	22	42*	25	1	20	10	26
O=C(NNc1cc(Cl)ccc1Cl)c1cccs1	14	8	-22	5	-7	-5	·
Cc1cc(C)cc(N2C(=O)CC(Sc3nnnn3-c3ccccc3)C2=O)c1 (centres undefined)	49	51*	-8	1	35	1	51*
O=C(NCCO)C(=O)c1c(-c2ccc(Cl)cc2)cc2ccccn12	2	11	-6	-7	-5	-14	·
Cc1ccc(C(=O)OCC(=O)NCC2COc3ccccc3O2)cc1 (centres undefined)	16	19	-41	·	7	-8	·
SMILES	tim23-1 inh	tim10-1 inh	PfHsp90 yeast 2	SKKanGAS inh	TIM10 inh	EBI2 antag	tim10-1 confirm
COc1ccccc1-n1cc(-c2ccccc2)c2c(=S)nc[nH]c21	41	48*	-38	5	31	-4	14
CCN(C(=O)CSc1n[nH]c(-c2ccc(OC)cc2)n1)c1c(N)n(Cc2ccccc2)c(=O)[nH]c1=O	·	·	-8	·	·	9	·
CCN(Cc1ccccc1)S(=O)(=O)c1ccc(C(=O)N(CCCN(C)C)c2nc3c(C)c(C)ccc3s2)cc1	28	46*	14	27	5	12	-2
COC(=O)COc1ccc2c(c1)O/C(=C\c1cccc([N+](=O)[O-])c1)C2=O	26	27	8	6	27	19	·
Cc1cccc(CSCCNC(=O)CSCc2ccc([N+](=O)[O-])cc2)c1	30	46*	-9	0	20	10	28
O=C1NC[C@@H](CCCCN2C[C@H](Cc3ccccc3)N(CCc3ccc(O)cc3)C(=O)C2=O)N(Cc2ccccc2)C1=O	·	·	·	·	·	-1	·
O=C(NCc1ccccc1)c1ccc(COCC(F)(F)F)o1	-10	3	-6	0	-5	9	·
C#CCn1c(=NC(=O)c2cc(Cl)sc2Cl)sc2cc(S(N)(=O)=O)ccc21	30	47*	-30	50*	22	25	33*
CCn1ccnc1CN(C)Cc1cn(-c2cc(C)ccc2C)nc1-c1ccccc1	31	42*	-10	19	27	11	17
COc1ccc2nc(NC(=O)C3=NN(c4ccccc4)C(=O)CC3)sc2c1	23	43*	-4	10	16	4	27
O=[N+]([O-])c1ccc2oc(C(O)c3cccc(Cl)c3)cc2c1 (centres undefined)	47	44*	-23	3	22	-6	43*
CCOC(=O)Nc1ccc(Oc2ccccc2)cc1	9	27	·	9	20	23	·
Oc1cccc(/C=N/n2c(C3CCCCC3)n[nH]c2=S)c1	26	32	27	-2	9	8	·
CC/C(=N\NC(=O)C1CCCC1)c1cccc(Br)c1	25	11	-18	·	7	-1	·
Cc1ccc2c(c1)COc1c3ccc(C(=O)N4CCCCC4)cc3nn1-2	27	23	-10	2	21	-1	·
Cc1ccc2[nH]c(=O)c(CN(CC3COCCO3)C(=O)Nc3ccccc3F)cc2c1 (centres undefined)	9	18	16	3	15	5	·
CCOC(=O)c1c(-c2ccccc2)csc1NC(=S)NC	27	42*	15	1	19	-3	38*
COc1ccccc1C/C(N)=N/OC(=O)c1ccco1	43	50*	-9	0	29	-4	38*
Cc1nc(NCc2cccnc2)c2c3c(sc2n1)CCCC3	16	45*	19	5	18	3	5
O=C(CC1S/C(=N/N=C2CCCCCC2)NC1=O)Nc1ccc(Br)cc1F (centres undefined)	35	44*	-8	1	17	5	21
CC(C)CCN(C(=O)Nc1ccccc1)C(C)c1cccs1 (centres undefined)	34	43*	·	·	23	-9	31*
Cc1ccc2sc(N(CCN(C)C)C(=O)c3ccc(S(=O)(=O)N4CC(C)OC(C)C4)cc3)nc2c1C (centres undefined)	26	40*	-30	1	29	12	24
